FMDV antiviral = High Throughput Screening for Foot and Mouth Disease Virus Antivirals | Potency, µM (titrated, usually from 57.9 µM), hits mostly inhibitors | FMDV antiviral cell-based qHTS | actives 1.2% (n = 410,000) | AID 1159524, 2015; calls by dose curve; tested in HEK293T cells; further: read-out not given here; nearly all actives have a fitted effect of over 45% in size
Lassa entry inh = qHTS for Inhibitors of binding or entry into cells for Lassa Virus | Lassa virus pseudotype entry inhibition, cell reporter | actives 1.2% (n = 300,000) | Potency, µM (series often up to 37.9 µM), actives largely listed as inhibitors; calls by dose curve; tested in HEK293 cells; further: nearly all actives have a fitted effect of over 50% in size
MARV entry inh = qHTS for inhibitors of binding or entry into cells for Marburg Virus. Marburg virus pseudotyped entry inhibition, cell reporter. Potency, µM (titrated, usually from 37.8 µM), hits mostly inhibitors. actives 1.8% (n = 300,000). AID 540276, 2011; calls by dose curve; tested in HEK293 cells
HCV inhibitor = qHTS Assay for Inhibitors of Hepatitis C Virus (HCV). Huh7.5.1 HCVcc-Cre infection, luciferase reporter, 44 h. AID 651820, 2012. Potency, µM (titrated, usually from 41.8 µM), actives largely listed as inhibitors. actives 3.4% (n = 340,000); active means well fitted inhibition curve with a large enough effect; inconclusive means small, poorly fitted or top-dose-only effect, or another doubt; inactive means no such curve, though single readings can be large or run the other way
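Whole-lifecycle infectious HCVcc-Cre system; cells 1,000/well, compound then virus (~0.5 moi) added 4 h after plating, 44 h culture. Luciferase read 15 sec following 15 min substrate incubation, room temp.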
HCMV antiviral = qHTS Assay for inhibitors of the human cytomegalovirus (HCMV) | HFF cells, HCMV-luciferase reporter, 72 h; active compounds read low | actives 4.5% (n = 410,000) | activity change, negative = inhibition, % at 57.5 µM; in the data active means activity change below about -60%; inconclusive means no clear call, values can overlap the other calls; inactive means above about -39%
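Screen run at 2 compound doses on HFFs infected with reporter HCMV, MOI 1 PFU/cell. Luciferase activity from cell lysates at 72 h post infection gave inhibition relative to buffer-only and Salinomycin wells.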
Hits are given with their value; 0 = inactive; ? = inconclusive; - = no result given; [ ] = another dose, or the depositor's remark. A selection: hits, their analogues and other compounds. The true share with any hit is near 7.9%.

SMILES	FMDV antiviral	Lassa entry inh	MARV entry inh	HCV inhibitor	HCMV antiviral
Cc1cccc(NC(=O)c2ccc([N+](=O)[O-])o2)c1C	0	?	?	?	0
Cc1ccc2nc(NCc3ccccc3Cl)c3nnnn3c2c1	0	0	0	-	0
Cc1ccc(-c2oc3ncnc(N)c3c2-c2ccc(C)cc2)cc1	0	0	0	?	0
CCOC(=O)C1=C(CNCc2ccc(C)cc2)NC(=O)NC1c1ccc(OC)cc1 (stereo not drawn)	0	?	5.01µM	?	0
CN(C(=O)c1cccc(NC(=O)Cc2ccc(NC(=O)C3CCN(S(=O)(=O)c4cccc([N+](=O)[O-])c4)CC3)cc2)c1)C1CCC1	0	-	-	?	0
CCC(C(=O)NCCc1ccc(OC)cc1OC)n1nc(C)n2c(cc3occc32)c1=O (stereo not drawn)	0	0	0	0	?
Cc1cccc(-n2c(SC(C)C(=O)O)nc3sc4c(c3c2=O)CCCC4)c1 (stereo not drawn)	0	-	-	0	0
COc1cccc(N2CCN(c3c4c(nc5ncnn35)CCC4)CC2)c1	14.1µM	0	0	?	-86.1
Cn1cc([N+](=O)[O-])c(C(=O)Nc2ccc(C(=O)N3CCCCC3)cc2)n1	0	0	0	0	0
Cc1ccc(C(=O)N/C(=C\c2ccc(-c3cccc([N+](=O)[O-])c3)o2)C(=O)NCCCN(C)C)cc1	0	?	?	?	0
CC(Sc1nnc(COc2ccc(Cl)cc2)o1)C(=O)Nc1ccc(N2CCOCC2)cc1 (stereo not drawn)	0	0	0	0	0
Cc1ccc2cc(/C=C(\C#N)C(N)=O)c(N3CCCCC3)nc2c1	0	0	0	14.1µM	0
COc1ccc(C(=O)c2cc(C(C)=O)c(Nc3ccccc3)s2)cc1	0	0	?	3.16µM	0
N=c1c2c(ncn1Cc1ccco1)Oc1c(ccc3ccccc13)C2c1ccccc1 (stereo not drawn)	0	?	?	?	0
CC(C)c1cccc(-c2nc3c(NC4CCC(O)CC4)nccc3[nH]2)c1 (stereo not drawn)	-	-	-	-	0
COc1cc2c(cc1NC(=O)CN(C)Cc1nc3ccccc3c(=O)[nH]1)oc1ccccc12	0	?	23µM	?	0
c1cncc(-c2nc(NCCCn3ccnc3)c3ccccc3n2)c1	0	0	?	?	-67
O=C(Nc1cccc2ncccc12)c1cc([N+](=O)[O-])ccc1Cl	?	0	0	8.91µM	-87.9
COc1ccc(CCN(C)Cc2ccc(OC)c(OCc3ccccc3)c2)cc1OC	0	0	18.3µM	0	0
Cn1c2c(c(=O)n(C)c1=O)[C@](NC(=O)c1cccs1)(C(F)(F)F)C(=O)N2	-	-	0	-	-
O=C(NCc1ccco1)c1ccc(Cn2c(=O)c3ccccc3n(Cc3ccc(Cl)cc3)c2=O)cc1	0	0	0	11.2µM	0
COc1cccc(Nc2nnc(SCc3cc([N+](=O)[O-])cc4c3OCOC4)s2)c1	16µM	0	0	11µM	0
Cc1cc2c(cc(C(=O)OC(C(=O)NCC3CCCO3)C(C)C)n2C)o1 (stereo not drawn)	?	0	0	?	?
CC(C)c1ccc(CN2C(=O)C(n3ccc4ccccc43)c3ccccc32)cc1 (stereo not drawn)	-	-	-	-	0
CC(C)C[C@@H](CN1CCCC1CN1C(=S)NC[C@@H]1Cc1ccc(O)cc1)N1C[C@H](Cc2ccc(O)cc2)N(CCc2ccccc2)C1=S (stereo partly drawn)	0	-	-	0	-95
SMILES	FMDV antiviral	Lassa entry inh	MARV entry inh	HCV inhibitor	HCMV antiviral
C=CCN1CCN(C(c2ccc(Cl)cc2)c2nnnn2CCc2ccc(OC)c(OC)c2)CC1 (stereo not drawn)	0	0	0	0	-101
COc1ccc(CCNC(=O)C(=O)NCC2OCCN2S(=O)(=O)c2cccs2)cc1 (stereo not drawn)	0	0	0	0	0
O=C(Nc1ccnn1C1CCN(Cc2ccccc2OC(F)F)CC1)c1cccnc1	0	0	0	0	0
COc1cc(CN2CCOc3ccc(CN4CCN(CCO)CC4)cc3C2)ccc1F	0	-	-	-	-
Cc1ccc(-c2nc(CCNC(=O)c3ccco3)cs2)cc1	?	0	?	10µM	0
Brc1cccc(OCCCCN2CCCCC2)c1	0	0	?	0	0
CCN(CC)CCNC(=O)CCc1c(C)nc2c(c(C)nn2-c2ccc(C)c(C)c2)c1C	0	-	-	7.08µM	-98.0
CN(C)CCC1(C2=CCCC2)CC/C(=C/c2ccc(Cl)cc2)C1=O (stereo not drawn)	0	13µM	?	?	-86
CCOC(=O)c1cc(C(=O)OCC)c(=O)[nH]c1N1CCCCC1	0	-	-	0	0
O=C(NCCCc1ccccc1)c1nn(-c2ccccc2F)nc1CO	?	?	0	-	-61
CCC(C)n1c(=S)[nH]c2c(sc3ccc([N+](=O)[O-])cc32)c1=O (stereo not drawn)	35µM	0	0	?	?
CC1CCN(CC(=O)Nc2cccc(C(=O)Nc3cccc(C(F)(F)F)c3)c2)CC1	0	?	8.9µM	22µM	0
COc1ccc(/C=C\C(=O)NC2CC(=O)N(c3ccc(F)cc3)C2)cc1OC (stereo not drawn)	0	0	-	-	0
Cc1ccc(NC(=O)C(=O)NCC2OCCc3ccccc32)cc1 (stereo not drawn)	0	-	-	0	0
O=C(NCc1ccccc1)c1ccc(-c2ccccc2C(F)(F)F)o1	0	2.31µM	?	0[8.37 µM]	0
COc1cccc(NC(=O)CSc2nc3c([nH]c4ccccc43)c(=O)n2-c2cccc(Cl)c2)c1	0	?	-	-	-73.6
CCn1c(=S)sc2c(=O)n(-c3ccccc3)c(=S)[nH]c21	0	0	?	0	-94
Cc1ccc(-n2ncc3c(N4CCC5(CC4)OCCO5)ncnc32)c(C)c1	39.8µM	-	-	?	0
Cc1c(O)ccc(/C=N/Nc2ncccc2[N+](=O)[O-])c1O	0	?	?	?	-69
CCn1cc([N+](=O)[O-])c(C(=O)NCc2ccc(Cl)cc2)n1	0	-	-	0	?
O=C(NCc1cccc(Cl)c1)c1ccc2ccccc2n1	0	?	?	?	0
Oc1c(C(c2ccccc2F)N2CCN(c3ccccc3F)CC2)sc2nc(-c3ccco3)nn12 (stereo not drawn)	0	0	-	-	0
C[C@@H]1CN([C@H](C)CO)C(=O)CCCn2cc(nn2)CO[C@H]1CN(C)C(=O)c1ccc2ccn(C)c2c1	0	-	-	-	0
C/C(=N\NC(=S)NCc1ccccc1)c1cccs1	0	0	0	?	0
Cc1[nH]c2ccccc2c1C(=O)C(=O)N1c2ccccc2CC1C (stereo not drawn)	?	0	?	?	-62
COc1ccc2[nH]cc(CCNC(=O)CCC3CCCCC3)c2c1	0	-	-	0	0
COc1ccc(C(=O)Nc2nnc(SCc3cc(=O)c4cc(C)ccc4[nH]3)s2)cc1OC	0	0	-	-	0
CC1CN(CC(=O)Nc2cccc(C(=O)Nc3cccc(C(F)(F)F)c3)c2)CC(C)O1 (stereo not drawn)	?	?	?	?	0
Cc1nc(N2CCCC2)c2c(C(=O)N3CCN(c4cc(Cl)ccc4C)CC3)c(C)oc2n1	0	?	-	-	0
